Results: PubChem BioAssay AID1159580 (chemical genetic matrix, 2015)
In all, about 5,500 compounds went through this assay and about 2,000 (36%) were called active. Inconclusive results (about 18%) are left out. This is one part of the list. A number with no mark means an inactive call. Cut-off read from the data, not from the text of the source: active = normalized growth mostly below about 0.91 (no sharp cut-off); inconclusive = no clear call, values can overlap the other calls; inactive = mostly above about 0.92.

Assay: chemical genetic growth profiling, strain panel (AID 1159580);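 note: tested at 20 µM; growth read once vehicle control cultures reached saturation at 30 °C; 1 = growth at the plate median or of vehicle wells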
Details: S. cerevisiae deletion strains, growth OD
[1] = locus YAL013W, strain DEP1, stronger effect = lower value
[2] = locus YBR229C, strain ROT2, stronger effect = lower value
[3] = locus YDL101C, strain DUN1, stronger effect = lower value
[4] = locus YDL134C, strain PPH21, stronger effect = lower value
[5] = locus YDR150W, strain NUM1, stronger effect = lower value
[6] = locus YEL061C, strain CIN8, stronger effect = lower value
[7] = locus YGR078C, strain PAC10, stronger effect = lower value
[8] = locus YHR030C, strain SLT2, stronger effect = lower value
[9] = locus YHR087W, strain rtc3, stronger effect = lower value
[10] = locus YJR043C, strain POL32, stronger effect = lower value
[11] = locus YJR075W, strain HOC1, stronger effect = lower value
[12] = locus YLR039C, strain RIC1, stronger effect = lower value
[13] = locus YLR058C, strain SHM2 (second series), stronger effect = lower value
[14] = locus YLR085C, strain ARP6, stronger effect = lower value
[15] = locus YLR262C, strain YPT6, stronger effect = lower value
[16] = locus YML094W, strain GIM5, stronger effect = lower value
[17] = locus YMR219W, strain ESC1, stronger effect = lower value
[18] = locus YMR263W, strain SAP30, stronger effect = lower value
[19] = locus YNL128W, strain TEP1, stronger effect = lower value
[20] = locus YNL153C, strain GIM3, stronger effect = lower value
[21] = locus YNL298W, strain CLA4 (second series), stronger effect = lower value
[22] = locus YNL322C, strain KRE1, stronger effect = lower value
[23] = locus YNR030W, strain Alg12, stronger effect = lower value
[24] = locus YPL055C, strain LGE1, stronger effect = lower value
[25] = locus YPL241C, strain CIN2, stronger effect = lower value
[26] = locus YPR135W, strain CTF4, stronger effect = lower value
[27] = locus YMR307W, strain GAS1, stronger effect = lower value

In the case of COc1cc(NC(=S)N2CCN(c3ccccc3OC)CC2)c(OC)cc1Cl, the normalized growth [1] is reported as 1.01, the normalized growth [2] is reported as 0.992 and the normalized growth (locus YCL061C, strain MRC1, stronger effect = lower value) is reported as 0.984. The normalized growth [3] was 1, the normalized growth [4] was 1.01 and the normalized growth [5] was 0.92. The normalized growth [6] was 1, the normalized growth [7] was 1.01 and the normalized growth [8] was 0.95. For the same compound, the normalized growth [9] was 1.01, the normalized growth (locus YJL187C, strain SWE1, stronger effect = lower value) was 0.997 and the normalized growth [10] was 0.984. The normalized growth [11] was 0.999, the normalized growth (locus YKL190W, strain CNB1, stronger effect = lower value) was 1.02 and the normalized growth [12] was 0.949. The normalized growth [13] was 1.01, the normalized growth [14] was 1.14 and the normalized growth [15] was 0.962. It also gave a normalized growth [16] of 0.995, a normalized growth [17] of 1 and a normalized growth [18] of 0.924. The normalized growth [19] was 1.02, the normalized growth [20] was 0.98 and the normalized growth [21] was 1. The normalized growth [22] was 0.997, the normalized growth [23] was 1.01 and the normalized growth [24] was 0.9. The normalized growth [25] was 0.895 and the normalized growth [26] was 0.966.
N#Cc1nccnc1N1CCN(C(=O)Nc2cc(Cl)cc(Cl)c2)CC1 showed a normalized growth (locus YAR019C, strain CDC15, stronger effect = lower value) of 0.963, a normalized growth (locus YBL105C, strain PKC1, stronger effect = lower value) of 0.972 and a normalized growth (locus YBR135W, strain CKS1, stronger effect = lower value) of 0.947. For the same compound, the normalized growth (locus YBR136W, strain MEC1, stronger effect = lower value) was 0.972, the normalized growth (locus YBR160W, strain CDC28, stronger effect = lower value) was 0.965 and the normalized growth (locus YDL017W, strain CDC7, stronger effect = lower value) was 0.969. For the same compound, the normalized growth (locus YDL028C, strain MPS1, stronger effect = lower value) was 0.965, the normalized growth [3] was 0.975 and the normalized growth (locus YDL108W, strain KIN28, stronger effect = lower value) was 0.968. The normalized growth (locus YDL132W, strain cdc53, stronger effect = lower value) was 0.967, the normalized growth (locus YDL214C, strain PRR2, stronger effect = lower value) was 0.955 and the normalized growth (locus YDR052C, strain DBF4, stronger effect = lower value) was 0.969. For the same compound, the normalized growth (locus YDR054C, strain cdc34, stronger effect = lower value) was 0.952, the normalized growth (locus YDR226W, strain ADK1, stronger effect = lower value) was 0.965 and the normalized growth (locus YDR477W, strain SNF1, stronger effect = lower value) was 0.923. For the same compound, the normalized growth (locus YER123W, strain YCK3, stronger effect = lower value) was 0.946, the normalized growth (locus YER133W, strain GLC7, stronger effect = lower value) was 0.967 and the normalized growth (locus YFL009W, strain cdc4, stronger effect = lower value) was 0.951. It also gave a normalized growth (locus YFL029C, strain CAK1, stronger effect = lower value) of 0.958, a normalized growth (locus YFR003C, strain YPI1, stronger effect = lower value) of 0.972 and a normalized growth (locus YFR019W, strain FAB1, stronger effect = lower value) of 0.947. The normalized growth (locus YFR028C, strain CDC14, stronger effect = lower value) was 0.966, the normalized growth (locus YGR040W, strain KSS1, stronger effect = lower value) was 0.946 and the normalized growth (locus YGR052W, strain FMP48, stronger effect = lower value) was 1.05. The normalized growth (locus YGR092W, strain DBF2, stronger effect = lower value) was 0.896, the normalized growth [8] was 0.714 (active) and the normalized growth (locus YHR079C, strain IRE1, stronger effect = lower value) was 0.739. It also gave a normalized growth (locus YHR082C, strain KSP1, stronger effect = lower value) of 0.964, a normalized growth (locus YHR205W, strain SCH9, stronger effect = lower value) of 0.946 and a normalized growth (locus YIL147C, strain SLN1, stronger effect = lower value) of 0.966. It also gave a normalized growth (locus YJL095W, strain BCK1, stronger effect = lower value) of 0.824, a normalized growth (locus YJL128C, strain PBS2, stronger effect = lower value) of 0.954 and a normalized growth (locus YJL157C, strain FAR1, stronger effect = lower value) of 0.925. For the same compound, the normalized growth (locus YJR016C, strain ILV3, stronger effect = lower value) was 0.952, the normalized growth (locus YJR066W, strain TOR1 (second series), stronger effect = lower value) was 0.934 and the normalized growth (locus YJR066W, strain TOR1, stronger effect = lower value) was 0.891. The normalized growth (locus YKL048C, strain ELM1, stronger effect = lower value) was 0.959, the normalized growth (locus YKL067W, strain YNK1, stronger effect = lower value) was 0.959 and the normalized growth (locus YKL101W, strain HSL1, stronger effect = lower value) was 0.938. The normalized growth (locus YKL193C, strain SDS22, stronger effect = lower value) was 0.961, the normalized growth (locus YKL203C, strain TOR2, stronger effect = lower value) was 0.985 and the normalized growth (locus YLR113W, strain HOG1, stronger effect = lower value) was 0.892. For the same compound, the normalized growth (locus YLR133W, strain CKI1, stronger effect = lower value) was 0.942, the normalized growth (locus YLR403W, strain SFP1, stronger effect = lower value) was 0.949 and the normalized growth (locus YML070W, strain DAK1, stronger effect = lower value) was 0.94. For the same compound, the normalized growth (locus YMR001C, strain CDC5, stronger effect = lower value) was 0.968, the normalized growth (locus YMR205C, strain PFK2 (second series), stronger effect = lower value) was 0.947 and the normalized growth (locus YMR277W, strain FCP1, stronger effect = lower value) was 0.97. For the same compound, the normalized growth (locus YNL006W, strain LST8, stronger effect = lower value) was 0.961, the normalized growth (locus YNL020C, strain ARK1, stronger effect = lower value) was 0.934 and the normalized growth (locus YNL161W, strain CBK1, stronger effect = lower value) was 0.961. It also gave a normalized growth (locus YNL183C, strain NPR1, stronger effect = lower value) of 0.952, a normalized growth (locus YNL207W, strain RIO2, stronger effect = lower value) of 0.971 and a normalized growth (locus YNL222W, strain SSU72, stronger effect = lower value) of 0.967. The normalized growth (locus YNL307C, strain MCK1 (second series), stronger effect = lower value) was 0.941, the normalized growth (locus YOL078W, strain AVO1, stronger effect = lower value) was 0.961 and the normalized growth (locus YOL136C, strain PFK27, stronger effect = lower value) was 0.924. It also gave a normalized growth (locus YOR061W, strain CKA2, stronger effect = lower value) of 0.931, a normalized growth (locus YOR119C, strain RIO1, stronger effect = lower value) of 1.02 and a normalized growth (locus YOR231W, strain MKK1, stronger effect = lower value) of 0.883. For the same compound, the normalized growth (locus YOR329C, strain SCD5, stronger effect = lower value) was 0.971, the normalized growth (locus YPL031C, strain PHO85, stronger effect = lower value) was 0.9 and the normalized growth (locus YPL153C, strain RAD53, stronger effect = lower value) was 0.906. The normalized growth (locus YPL204W, strain HRR25, stronger effect = lower value) was 0.915, the normalized growth (locus YPL209C, strain IPL1, stronger effect = lower value) was 0.974 and the normalized growth (locus YPL256C, strain CLN2, stronger effect = lower value) was 0.922. The normalized growth (locus YPR025C, strain CCL1, stronger effect = lower value) was 0.959, the normalized growth (locus YPR106W, strain ISR1, stronger effect = lower value) was 0.986 and the normalized growth (locus YPR111W, strain DBF20, stronger effect = lower value) was 0.958. For the same compound, the normalized growth (strain NNK1, stronger effect = lower value) was 0.973 and the normalized growth (strain TSCII, stronger effect = lower value) was 0.953.
For O=C(Nc1ccc(Cl)cc1)N1CCN(c2ncccc2C(F)(F)F)CC1, the normalized growth [1] was 0.996, the normalized growth [2] was 0.979 and the normalized growth [3] was 0.956. For the same compound, the normalized growth [4] was 0.955, the normalized growth [5] was 0.978 and the normalized growth [6] was 0.976. The normalized growth [7] was 0.939, the normalized growth [8] was 0.713 and the normalized growth [9] was 0.939. The normalized growth [10] was 0.97, the normalized growth [11] was 0.908 and the normalized growth [12] was 1.04. The normalized growth [13] was 0.968, the normalized growth [14] was 0.944 and the normalized growth [15] was 0.978. It also gave a normalized growth [16] of 0.957, a normalized growth [17] of 0.976 and a normalized growth [18] of 0.969. It also gave a normalized growth [27] of 0.805, a normalized growth [20] of 0.946 and a normalized growth [21] of 0.893. The normalized growth [22] was 0.988, the normalized growth [23] was 0.956 and the normalized growth (locus YOL006C, strain TOP1, stronger effect = lower value) was 0.782. For the same compound, the normalized growth [24] was 0.943, the normalized growth [25] was 0.92 and the normalized growth [26] was 1.04.
For COc1ccccc1N1CCN(CCN(C(=O)C2CCCCC2)c2ccccn2)CC1, the normalized growth (locus YAL040C, strain CLN3, stronger effect = lower value) was 0.99, the normalized growth (locus YCL061C, strain MRC1 (second series), stronger effect = lower value) was 1.01 and the normalized growth (locus YDR363W, strain ESC2, stronger effect = lower value) was 1.01. The normalized growth (locus YER002W, strain NOP16, stronger effect = lower value) was 1.01, the normalized growth [11] was 1.01 and the normalized growth [18] was 0.997. For the same compound, the normalized growth [27] was 0.993, the normalized growth [19] was 1.01 and the normalized growth [20] was 1.01. It also gave a normalized growth (locus YNL175C, strain NOP13, stronger effect = lower value) of 0.999, a normalized growth (locus YNL197C, strain WHI3, stronger effect = lower value) of 1 and a normalized growth (locus YNL224C, strain SQS1, stronger effect = lower value) of 1. It also gave a normalized growth (locus YOR083W, strain WHI5 (second series), stronger effect = lower value) of 1.05 and a normalized growth [25] of 1.01.
